Rows were chosen to be rich in hits. Some 21% of all compounds tested hit in one or more screens of this group.
Pf growth 96h: Primary qHTS for delayed death inhibitors of the malarial parasite plastid, 96 hour incubation | P. falciparum luciferase reporter growth, 96 h | Potency, µM (highest dose often 28.7 µM), inactives show top-dose activity change, negative = inhibition, most hits filed as inhibitors | 320,000 compounds, 6.9% hits; further: potency means the concentration at half of the fitted maximal effect; on the % scale 0 is the no-effect control and ±100 the full control effect
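Infected RBCs, 2% Hct / 0.05% parasitemia final; luciferase-reporter P. falciparum; cpd 96 h, 37 C, 5% CO2; luciferase detection reagent; luminescence.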
Pf growth 48h: Primary qHTS for delayed death inhibitors of the malarial parasite plastid, 48 hour incubation | Potency, µM (top dose mostly 28.7 µM), for inactives: top-dose activity change, negative = inhibition, hits mostly inhibitors | P. falciparum luciferase growth in erythrocytes, 48 h | 310,000 compounds, 5.9% hits; further: potency means the concentration at half of the fitted maximal effect; on the % scale 0 is the no-effect control and ±100 the full control effect
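First compound was added to culture medium, then infected red cells at 0.1% parasitemia and 2% hematocrit (final). After incubation at 37 C under 5% CO2, luciferase detection reagent was dispensed and light output recorded.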
Shiga toxin inh: A qHTS for Small Molecule Inhibitors of Shiga Toxin; inhibition, % at 38.7 µM; Vero cells, Shiga toxin protein synthesis inhibition reporter; 290,000 compounds, 9.2% hits; in the data active means inhibition mostly above about 28%, no sharp cut-off; inactive means mostly below about 43%; further: 0% is about no effect
CHX counter: Cycloheximide Counterscreen for Small Molecule Inhibitors of Shiga Toxin; cell reporter, cycloheximide protein synthesis inhibition counterscreen; max response, %; 300,000 compounds, 12% hits; in the data active means max response mostly above about 13%, no sharp cut-off; inactive means mostly below about 14%; further: read at 38.3 µM for the half of the compounds with a filed dose; 0% is about no effect
An asterisk follows results filed as active; i = inactive; ? = inconclusive; / = no result given. Unless noted, the call rests on the fitted dose curve; in most records, active means well fitted inhibition curve with a large enough effect; inconclusive means small, poorly fitted or top-dose-only effect, or another doubt; inactive means no such curve, though single readings can be large or run the other way.

SMILES	Pf growth 96h	Pf growth 48h	Shiga toxin inh	CHX counter
COc1ccccc1CN1CC(C(=O)N2CCOCC2)CCC1=O (configuration not stated)	-2.4%	16.4%	25.4	-2.4
COc1ccc(CCNC(=O)Nc2ccc(F)cc2F)cc1OC	-14.2%	0.0%	26.2	21.2
O=c1[nH]c2ccccc2nc1-c1ccc(Cl)cc1	84.7%	60.5%	52.3*	18.2*
Cc1cc(C)cc(NC(=O)Nc2ccc(-n3ccc(C(F)(F)F)n3)cc2)c1	?	11.7µM*	28.9	11.0
Cc1ccc(S(=O)(=O)NC(=O)C2CCCCC2)cc1	18.8%	-2.2%	/	/
CCCCCOc1ccc(CSC(=N)N)cc1[N+](=O)[O-]	0.465µM*	?	1.5	11.0
CN(Cc1nc(-c2ccccn2)no1)S(=O)(=O)c1ccc(Br)cc1	/	18.1%	11.5	2.7
O=C(N/N=C/c1c(O)n(C2CCCCC2)c(=S)[nH]c1=O)c1ccccc1	0.0%	0.0%	47.8*	22.1
O=C(Nc1ccc(F)cc1)c1cccc(C(=O)Nc2ccc(F)cc2)c1	1.7%	14.6%	-3.5	-0.9
COc1ccccc1CCC(=O)NNC(=O)c1ccc(Br)cc1	29.0%	12.0%	6.6	11.8
COc1ccc(S(=O)(=O)N2CCOCC2)cc1NC(=O)COC(=O)C1COc2ccccc2O1 (configuration not stated)	39.7%	16.9%	-2.7	-2.4
Cc1c(N)cccc1N	?	25.9%	/	/
COc1ccccc1OCCn1c(=O)oc2ccc(C)cc21	-6.8%	?	17.5	-4.6
Cc1cc(C)c(S(=O)(=O)N2CCCCC2C(=O)O)c(C)c1 (configuration not stated)	18.1%	-1.8%	-21.8	0.3
Cc1nonc1CC(=O)N1CCCC(C(=O)c2cccc(C(F)(F)F)c2)C1 (configuration not stated)	?	39.4%	-3.8	-2.4
O=C(Nc1ccc(-n2ccc(C(F)(F)F)n2)cc1)c1cccs1	?	?	116.9*	44.5*
COc1ccc(S(=O)(=O)N2CCOC2CNC(=O)C(=O)NCc2ccccn2)cc1C (configuration not stated)	10.5%	0.9%	-4.7	-3.1
COc1cc(/C=C2\CCOC2=O)cc(OC)c1OC	-17.1%	0.0%	-10.0	2.5
O=C(Nc1ccc(Br)cc1)c1cccc(N2C(=O)CCC2=O)c1	25.0%	-0.6%	65.0*	54.5*
O=C(Nc1oc2ccccc2c(=O)c1-c1ccc(Br)cc1)c1ccco1	-19.2%	-10.6%	11.9	8.6
COC(=O)c1ccc(/C=N/NC(=O)c2cccc(F)c2)cc1	-42.1%	?	105.4*	60.8*
Cc1cc(C)cc(C(=O)Oc2cc(C)[nH]c(=O)c2[N+](=O)[O-])c1	-5.3%	-3.6%	8.2	-1.1
Cc1ccc2cccc(N)c2n1	0.928µM*	-14.8%	15.8	15.8
CCN(CC)C(=S)SC1CCCCN(C(=O)c2ccccc2)C1=O (configuration not stated)	27.9%	-0.5%	57.2*	35.8*
Cn1nnc2cc(C(=O)N3CCN(c4ccccn4)CC3)ccc21	107.7%	19.0%	-7.5	-3.1
SMILES	Pf growth 96h	Pf growth 48h	Shiga toxin inh	CHX counter
O=C(NCC(=O)N1CCN(S(=O)(=O)c2cccs2)CC1)c1ccc(Cl)cc1	?	-24.9%	22.6	-5.5
COc1ccccc1N1CCN(C(=O)c2ccc(CS(=O)(=O)c3ccccc3OC)o2)CC1	9.28µM*	?	10.5	14.7*
Cc1sc(NC(=O)c2ccco2)nc1-c1ccccc1	157.1%	28.3%	102.7*	44.5*
Cc1ccccc1NC(=O)c1ccc(F)c(S(=O)(=O)N2CCN(c3ccccn3)CC2)c1	/	13.1µM*	15.2	-3.2
CCC1=C[C@@H]2CN(C1)Cc1c([nH]c3ccccc13)[C@@](C(=O)OC)(c1cc3c(cc1OC)N(C)[C@H]1[C@@](O)(C(=O)OC)[C@H](OC(C)=O)[C@]4(CC)C=CCN5CC[C@]31[C@@H]54)C2	/	/	-3.3	-6.9
CCOC(=O)N1CCN(C(=O)c2ccc(CS(=O)(=O)c3ccccc3OC)o2)CC1	?	1.1%	26.0	17.8
O=C(NC(=S)Nc1ccc(N2CCOCC2)cc1)c1ccc(Cl)cc1	21.9%	15.9%	6.8	6.4
Cc1cccc(OCC(=O)Nc2ncn[nH]2)c1C	108.5%	84.5%	15.9	11.3*
CCOC(=O)c1cnc2sc3c(n2c1=O)CCCC3	?	?	92.5*	42.7*
NC(=O)c1ccccc1NC(=O)CCCc1ccccc1	8.2%	65.2%	/	20.1*
CC(=O)c1c(C)[nH]c(C(=O)NC(C)c2ccccc2)c1C (configuration not stated)	-1.7%	21.3%	14.3	14.3
CCOC(=O)c1cc(CC)sc1NC(=O)Cc1ccsc1	3.29µM*	21.6%	-2.9	-1.4
Cc1cccc(OCC(=O)Nc2ccncc2)c1C	28.8%	0.9%	3.2	12.4*
CSc1nc2nc(C)c(CCC(=O)OCC(=O)Nc3ccc(F)cc3)c(C)n2n1	5.9%	-3.6%	/	/
C=CCNC(=O)/C(C#N)=C/c1c(N2CCN(c3ccc(OC)cc3)CC2)nc2c(C)cccn2c1=O	?	13.1µM*	3.0	-2.3
CC1=NNC(=O)C1CC(=O)N/N=C/C=C/c1ccccc1 (configuration not stated)	45.6%	128.9%	-3.5	0.4
COc1cccc(NC(=O)c2cccc(N3C(=O)C4CCC(C)CC4C3=O)c2)c1 (configuration not stated)	4.15µM*	2.33µM*	-6.7	-2.6
CCOc1ccc(S(=O)(=O)N2CCCCC2)cc1NC(=O)C1COc2ccccc2O1 (configuration not stated)	?	6.57µM*	/	/
Oc1ccc(/C=N/Nc2cccc(Cl)n2)c(O)c1	-62.7%	137.7%	46.5*	41.6*
CCCCN1Cc2cc(C(=O)c3cc(OC)ccc3O)cnc2NC1=O	9.28µM*	?	32.1	12.0
CCCCOc1ccc(Br)cc1CSC(=N)N	?	4.65µM*	-19.5	-9.0
COc1ccccc1CNC(=O)COC(=O)C1CCN(S(=O)(=O)c2ccccc2)CC1	13.4%	?	/	/
O=C1N=C(N2CCCC2)S/C1=C\c1ccccc1	?	14.7µM*	39.2	6.4
O=C1N(Cc2cccc(Cl)c2)C[C@@H]2C[C@@H](c3cccn3-c3ccccn3)N3CCC[C@@]123	?	11.7µM*	5.4	0.6
O=C(Nc1ccc(Cl)c(Cl)c1)Nc1ccccc1O	69.1%	138.3%	91.0*	56.9*
SMILES	Pf growth 96h	Pf growth 48h	Shiga toxin inh	CHX counter
Cc1cc(N2CCCC2)ccc1NC(=O)COc1cccc(C(F)(F)F)c1	-0.3%	7.0%	0.7	1.1
Cc1ccc2c(c1)COc1c3ccc(C(=O)O)cc3nn1-2	97.2%	69.5%	-8.4	-3.9
Cc1cc(C)cc(OCC(=O)Nc2ccc(-n3cnnn3)cc2)c1	10.5%	-20.0%	/	/
COc1ccc(C(=O)N/C(=C\c2cn(C)c3ccccc23)C(=O)N2CCOCC2)cc1	?	?	8.9	-2.4
O=C(O)CCCn1ccc2cc(S(=O)(=O)N3CCCC3)ccc21	13.1µM*	2.6%	-5.1	-1.4
O=C(CC(=O)Nc1ccc(Cl)cc1)N/N=C\c1cccc(F)c1	10.4µM*	2.3%	-3.0	-6.4

Screens (PubChem)
